In the library only some 8.1% were active in any assay of this set; here they are far more common.
KB-V1 MDR tox: KB-V1 MDR subline cytotoxicity | KB-V1 MDR cells viability, CellTiter-Glo, 72 h | Potency, µM (doses to about 46.1 µM), usual class: cytotoxic | 400,000 compounds, 3.4% hits | AID 1347076; note: % is set by controls: 0 for no effect and ±100 for the full control effect; nearly all actives have a fitted effect of over 60% in size
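KB-V1 MDR subline cells in DMEM (phenol-red free, 10% FBS) exposed to compounds in qHTS concentration series for 72 h at 37 degrees C. Viability read by CellTiter-Glo luminescence; concentration-effect curves fitted after normalization and correction.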
MCF10A rerep: inducers of DNA re-replication in MCF 10A breast cells; MCF 10A DNA re-replication, Hoechst nuclear intensity, 48 h; Potency, µM (series often up to 46.1 µM), for inactives: at the top dose activity, positive = re-replication, actives largely listed as activators; 350,000 compounds, 2.9% hits; AID 624296; note: % of control where 0% means no effect; nearly all actives have a fitted effect of over 50% in size
SW480 rereplic: inducers of DNA re-replication in SW480 colon cancer cells; SW480 DNA re-replication, Hoechst DNA content imaging, 48 h; Potency, µM (series often up to 46.1 µM), inactives show at the top dose re-replication activation, hits mostly activators; 340,000 compounds, 1.8% hits; AID 624297; note: % of control where 0% means no effect; nearly all actives have a fitted effect of over 55% in size
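First, 250 cells per well were seeded. Next, compound or vehicle (23 nL) was pinned in, plates sat 48 hr at 37 C. Finally Hoechst was added for 40 min before fluorescence scanning.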
KB-3-1 tox: KB-3-1 parental cell cytotoxicity; KB-3-1 viability, CellTiter-Glo ATP luminescence, 72 h; Potency, µM (doses to about 46.1 µM), usual class: cytotoxic; 400,000 compounds, 1.4% hits; AID 1347075; note: % is set by controls: 0 for no effect and ±100 for the full control effect; nearly all actives have a fitted effect of over 60% in size
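Using CellTiter-Glo luminescence, growth of non-resistant KB-3-1 adenocarcinoma cells is assessed 72 h after pin-tool compound addition at 37 °C. Normalized responses across the concentration series yield fitted curves.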
ELG1 repair inh: inhibitors of ELG1-dependent DNA repair in HEK293T cells; 330,000 compounds, 2.3% hits; HEK293T ELG1-luciferase reporter, luminescence, 16 h; DNA damage induced by 5-fluorouridine; Potency, µM (top dose mostly 46.1 µM), for inactives: at the highest dose activity change, negative = inhibition, most hits filed as inhibitors; AID 504467; note: % is set by controls: 0 for no effect and ±100 for the full control effect; nearly all actives have a fitted effect of over 55% in size
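Quantitative HTS, concentration-response format. 2,000 cells/well co-treated with 5-fluorouridine and compound, 16 hr in 5% CO2 at 37 °C; ONE-Glo luminescence read after 30 min.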
Active calls of the source: *; i = inactive; ? = inconclusive; . = no result shown; [ ] = another dose, or the depositor's remark. Calls come from the whole dose curve; as a rule, active = well fitted curve in the direction sought with a large enough effect; inconclusive = small, poorly fitted or top-dose-only effect, or another doubt; inactive = no such curve, though single readings can be large; an effect the other way counts as inactive or inconclusive. Potency is the fitted concentration of half-maximal effect.

SMILES | KB-V1 MDR tox | MCF10A rerep | SW480 rereplic | KB-3-1 tox | ELG1 repair inh
Fc1ccc(CNc2nc(-c3ccccc3)cc(C(F)(F)F)n2)cc1 | i | . | . | i | .
CCOc1ccc(N(C)S(=O)(=O)c2ccc(C)c(C(=O)N3CCN(Cc4ccc5c(c4)OCO5)CC3)c2)cc1 | i | ? | 22% | ? | 16µM*
Cn1nc(C(C)(C)C)cc1C(=O)NCc1ccc(N2CCCC2=O)cc1 | 0.58µM* | 1% | 13% | 0.65µM* | -22%
CCOC(=O)c1sc(NC(=O)CSc2ncn[nH]2)c(C#N)c1C | i | 2.9µM* | 9.2µM* | i | -13%
COc1ccccc1NC(=S)N(Cc1ccco1)Cc1cc2cc(C)cc(C)c2[nH]c1=O | 2.9µM* | 13µM* | 21µM* | 6.5µM* | 12µM*
Cn1c(=O)n(C)c2cc(NC(=O)COc3ccccc3)ccc21 | i | 2% | -12% | i | ?
O=C(Nc1ccc(Cn2cccn2)cc1)c1ccc(COc2ccccc2Br)cc1 | 18µM* | ? | ? | 9.2µM* | -20%
COc1ccccc1CNC(=O)C(CCSC)NC(=O)c1cccc(S(=O)(=O)N2CCOCC2)c1 (stereo not given) | i | 7% | -5% | i | -21%
CCc1ccc(-c2cc(C(=O)N3N=C(C(F)F)CC3(O)C(F)F)c3ccccc3n2)cc1 (stereo not given) | 18µM* | 9.2µM* | 9% | ? | ?
O=c1[nH]c(=O)n(C(c2ccccc2)c2ccccc2)cc1Br | i | -3% | -2% | i | 4%
CC(CC(=O)NCc1ccco1)S(=O)(=O)c1ccc2c(c1)CCN2C(=O)C1CC1 (stereo not given) | i | ? | ? | ? | -21%
CCCNC(=O)CNC(=O)c1ccccc1OCC(=O)Nc1ccc(Br)cc1 | i | . | . | i | .
O=C(CNC(=S)NC(=O)c1ccc(Br)o1)c1ccccc1 | i | 6.5µM* | 21µM* | i | ?
CCOCCCNC(=O)C1CCN(S(=O)(=O)c2c(C)noc2/C=C\c2ccc(OC)cc2)CC1 | 18µM* | 11% | 5% | i | .
c1ccc(CC[n+]2ccncc2)cc1 | i | . | . | i | .
CC(C)CC(N)c1csc(NC(=O)c2cc(C(C)(C)C)nn2Cc2ccccc2)n1 (stereo not given) | 18µM* | . | . | ? | .
COc1cccc(CNC(=O)CNS(=O)(=O)c2ccc(Br)s2)c1 | i | -3% | -14% | i | 0%
O=C(CN1CCN(S(=O)(=O)c2ccccc2)CC1)Nc1ccc(Cl)c([N+](=O)[O-])c1 | ? | 0% | 0% | ? | ?
COc1ccccc1CN(Cc1cc2cc(C)ccc2[nH]c1=O)Cc1nnnn1CC1CCCO1 (stereo not given) | 21µM* | ? | -1% | i | ?
CC#CC[N+](C)(C)CC(=O)c1ccccc1 | i | -4% | -14% | i | 12%
COc1cccc(C(=O)N2N=C(c3ccccc3)CC2(O)C(F)(F)F)c1 (stereo not given) | 16µM* | ? | 1% | i | -6%
COCCCNc1ncnc2c1[nH]c1ccccc12 | . | . | . | . | -13%
COc1ccc(OC)c(NC(=O)C2CCCN(S(=O)(=O)c3ccc(-n4cnnn4)cc3)C2)c1 (stereo not given) | i | 27% | -6% | ? | 26µM*
COc1cc(/C=N/NC(=O)c2cccc(S(=O)(=O)N3CCCC3)c2)cc(OC)c1O | i | 0% | 0% | i | 2%
COc1cccc(-c2noc(CCCC(=O)NC3CCCC3)n2)c1 | i | -1% | 21µM* | i | 0%
SMILES | KB-V1 MDR tox | MCF10A rerep | SW480 rereplic | KB-3-1 tox | ELG1 repair inh
CCCc1c(-c2cccc(Br)c2)ncn1Cc1cccc(-c2ccccc2)c1 | 16µM* | . | . | ? | .
COc1ccc(CCNC(=O)c2cc3c(=O)n4ccccc4nc3n(CC3CCCO3)c2=N)cc1 (stereo not given) | i | ? | -35% | i | .
Cc1nn(Cc2c(Cl)cccc2Cl)c(C)c1NC(=O)c1cn(-c2ccccc2)nc1-c1ccccc1 | 9.2µM* | 4.5µM* | 8.2µM* | 8.2µM* | ?
CC(C)CN(C(=O)COC(=O)c1cccs1)c1c(N)n(Cc2ccccc2)c(=O)[nH]c1=O | i | . | . | i | .
CCN(C[C@H]1N[C@@](CC)(C(=O)OC)[C@H]2C(=O)N(Cc3ccccc3)C(=O)[C@@H]12)C(=O)COc1ccccc1 | i | 3% | -3%[9.22 µM] | i | -16%
C=CCN(Cc1nc(-c2ccc(OC)cc2)no1)C(=O)c1ccc2c(c1)OCO2 | 21µM* | 18% | 0% | i | -9%
Cc1ccccc1-n1nc(C(=O)c2cccs2)cc(-c2nc3ccccc3[nH]2)c1=N | 2.3µM* | 26% | ? | i | 13µM*
Cc1cccc(OCc2nc(C#N)c(NCc3ccccc3Cl)o2)c1 | i | . | . | i | .
CC(=O)Nc1ccc(S(=O)(=O)NCCSCc2ccc(Cl)cc2Cl)cc1 | ? | 13µM* | -2% | ? | ?
CCOC(=O)CCn1nc(-c2ccc(Cl)cc2)cc1N | ? | 4% | 2% | 21µM* | ?
CCOC(=O)c1ccc(NC(=O)c2ccc(CN3C(=O)CCn4nc(C)cc43)cc2)cc1 | i | . | . | i | .
COCCNC(=O)C1CC(c2cccc(OC)c2)=NO1 (stereo not given) | i | -3% | -2% | i | 9%
Cc1nc(N2CCC(C)CC2)c2c(C)c(C(=O)Nc3ccc(C)c(F)c3)sc2n1 | i | -1% | -5% | i | -14%
CCOC(=O)COc1ccc2nsnc2c1Cl | i | 18% | 11% | i | ?
COc1ccc(Oc2coc3cc(OC(=O)N4CCOCC4)ccc3c2=O)cc1 | i | -4% | -1% | i | ?
COc1ccc(-c2ccc(F)cc2)cc1[C@H]1[C@H]2C=CC[C@@H](C)[C@@H]2C(=O)N1Cc1ccccc1 | ? | 21µM* | -7%[9.22 µM] | ? | -20%
COC(=O)c1cccc(NC(=O)/C=C/c2cccc([N+](=O)[O-])c2)c1 | i | 17% | 3% | i | ?
CNC(=S)N1CCN(c2nc(-c3ccc(Cl)cc3)cs2)CC1 | i | 4% | -4% | i | -6%
O=C(N/N=C/c1ccc([N+](=O)[O-])cc1)c1ccccc1OCc1ccccc1 | i | 4% | -5% | i | ?
Clc1cccc(-c2nnc(-c3ccccc3)o2)c1 | ? | 16µM* | 0% | ? | ?
O=C(Nc1ccc(F)cc1F)c1ccc2c(c1)[nH]c(=O)n2Cc1ccc(F)cc1 | i | 5.8µM* | -42% | i | ?
CCOc1ccc(S(=O)(=O)N2CCCC(C(=O)Nc3ccccc3)C2)cc1 (stereo not given) | 10µM* | 20% | -9% | i | ?
Cc1ccc2nc(Nc3ccc(C)c(F)c3)c3nncn3c2c1 | i | . | . | i | .
CCOC(=O)c1c(-c2ccc(C)o2)csc1NC(=O)CSc1nnc(C)s1 | i | 18% | -10% | i | ?

Screening data from PubChem BioAssay.
